An excerpt weighted towards active compounds, which were near 9.2% of everything screened.
ELG1 genotox = qHTS screen for small molecules that induce genotoxicity in human embryonic kidney (HEK293T) cells expressing luciferase-tagged ELG1 | HEK293T ELG1-luciferase reporter, luminescence, 16 h | Potency, µM (highest dose often 46 µM), without a hit: at the top dose activity change, positive = activation, most hits filed as activators | hit rate 1.3% among 330,000 | AID 504466, 2011; also: % of control where 0% means no effect; nearly all actives have a fitted effect of over 60% in size
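Reporter readout depends on ELG1 protein level, which increases with genetic stress. After 16 hr compound exposure at 37 °C, luciferase activity was quantified using ONE-Glo.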
ELG1 DNA repair = qHTS screen for small molecules that inhibit ELG1-dependent DNA repair in human embryonic kidney (HEK293T) cells expressing luciferase-tagged ELG1 | HEK293T ELG1-luciferase reporter, luminescence, 16 h; DNA damage induced by 5-fluorouridine | Potency, µM (doses to about 46.1 µM), for the others: at the top dose activity change, negative = inhibition, usual class: inhibitors | hit rate 2.3% among 330,000; also: % is scaled to controls: 0 for no effect and ±100 for the full control effect; nearly all actives have a fitted effect of over 55% in size
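Reporter activity after DNA damage by 5-fluorouridine is monitored. Compound-treated cells incubate 16 hr at 37 °C, then ONE-Glo is added for 30 min before luminescence reading.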
NPC1 promoter act = qHTS Assay for NPC1 Promoter Activators; Potency, µM (series often up to 9.22 µM), for the others: top-dose activation, usual class: activators; hit rate 2.4% among 320,000; Huh7 NPC1 promoter luciferase reporter, 24 h; AID 485313, 2010; also: % of control where 0% means no effect; nearly all actives have a fitted effect of over 60% in size
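Cells: Huh7 expressing luciferase under the NPC1 promoter, 1500/well. Seeded 2 h, compound added, incubated 24 h at 37 °C. Luciferase reagent, 10 min ambient, then luminescence.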
SMN2 splice enh = qHTS Assay for Enhancers of SMN2 Splice Variant Expression; HEK293 SMN2-luciferase splicing reporter, luminescence, 30-36 h; Potency, µM (top dose mostly 46.1 µM), for the others: at the highest dose activity change, positive = activation, actives largely listed as activators; hit rate 2.8% among 210,000; also: % of control where 0% means no effect; nearly all actives have a fitted effect of over 55% in size
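HEK293 cells carry an SMN2 minigene-luciferase reporter in which exon 7 inclusion puts luciferase in frame. Cells were seeded at 2000 cells/well, attached for 10-12 hours, then exposed to compounds for 30-36 hours at 37C before ONE-Glo luminescence.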
FLuc modulator = qHTS profiling assay for firefly luciferase inhibitor/activator using purifed enzyme and Km concentrations of substrates (counterscreen for miR-21 project); purified FLuc, Km substrates, luminescence inhibition; Potency, µM (top dose mostly 57.5 µM), for the others: top-dose activity change, negative = inhibition, most hits filed as inhibitors; hit rate 6.9% among 360,000; AID 588342, 2011;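 also: plate controls were vehicle for no effect and reference inhibitor for full effect; nearly all actives have a fitted effect of over 55% in size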
Target sequence (P08659 whole entry, looked up): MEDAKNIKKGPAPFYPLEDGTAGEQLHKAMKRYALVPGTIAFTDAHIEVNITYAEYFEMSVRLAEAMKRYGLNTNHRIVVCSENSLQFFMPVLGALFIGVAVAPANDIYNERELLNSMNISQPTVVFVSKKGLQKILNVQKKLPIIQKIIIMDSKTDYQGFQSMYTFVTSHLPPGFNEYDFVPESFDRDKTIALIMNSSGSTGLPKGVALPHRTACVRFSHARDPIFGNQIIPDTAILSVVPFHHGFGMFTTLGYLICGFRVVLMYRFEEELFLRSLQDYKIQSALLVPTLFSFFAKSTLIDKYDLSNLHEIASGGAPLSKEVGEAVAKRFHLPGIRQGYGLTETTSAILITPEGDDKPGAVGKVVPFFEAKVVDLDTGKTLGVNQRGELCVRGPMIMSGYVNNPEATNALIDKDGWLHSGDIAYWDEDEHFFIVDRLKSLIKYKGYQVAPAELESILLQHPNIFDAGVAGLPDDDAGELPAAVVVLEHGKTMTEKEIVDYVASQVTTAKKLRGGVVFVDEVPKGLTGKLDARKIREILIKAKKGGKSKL
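Purified P. pyralis luciferase (10nM final) with 10uM D-luciferin and 10uM ATP (Km levels) in 50mM Tris acetate pH 7.5, 10mM Mg acetate, 0.01% Tween-20, 0.05% BSA; qHTS 6-point titration, ~60 µM downward; luminescence read.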
Rab9 prom act = qHTS Assay for Rab9 Promoter Activators; Huh7 Rab9 promoter-luciferase reporter, luminescence, 24 h; Potency, µM (doses to about 9.22 µM), for inactives: top-dose activation, negative = inhibition, most hits filed as activators; hit rate 2.8% among 320,000; AID 485297, 2010; also: % of control where 0% means no effect; nearly all actives have a fitted effect of over 60% in size
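Huh7 cells stably carrying Rab9 promoter–luciferase reporter, plated 1500 cells/well, compound added after 2 h and incubated 24 h at 37 °C; luciferase luminescence then read after 10 min with detection reagent.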
Active calls of the source: *; ? = inconclusive; · = no result given. Calls follow the shape of the dose curve; as a rule, active = well fitted curve in the direction sought with a large enough effect; inconclusive = small, poorly fitted or top-dose-only effect, or another doubt; inactive = no such curve, though single readings can be large; an effect the other way counts as inactive or inconclusive. Potency is read from the fitted curve at half-maximal effect.

SMILES	ELG1 genotox	ELG1 DNA repair	NPC1 promoter act	SMN2 splice enh	FLuc modulator	Rab9 prom act
CCn1c(C)nc2cc(C(=O)N/N=C(\C)c3ccc(OC)cc3O)ccc21	0%	7.3µM*	-34%	-85%	?	-25%
COc1ccc(C=Nc2cccnc2N)cc1	8%	?	8%	·	11µM*	12%
CC1CCN(C(=O)CCCC(=O)N2CCC(C)CC2)CC1	0%	10%	?	·	9.5µM*	18%
O=C(NC(=S)N1CCN(c2ccccc2)CC1)c1ccc(S(=O)(=O)N2CCOCC2)cc1	-5%	18µM*	-4%	·	0%	-12%
CCc1nnc(NC(=O)CSc2nnnn2C)s1	-3%	?	-2%	14%	0%	2%
Cc1cccc(N(CC(=O)NCCSc2nc3ccccc3s2)S(=O)(=O)c2ccccc2)c1	-1%	16µM*	0%	-4%	-1%	-3%
N#C/C(=N/Nc1ccc(OC(F)(F)F)cc1)C(N)=S	-3%	?	-25%	·	11µM*	-36%
CCc1ccc(-n2nc3ccc(NC(=O)c4ccc(C#N)cc4F)cc3n2)cc1	·	·	·	-3%	6%	·
CCc1cc(-c2n[nH]c(C)c2-c2nc3ccccc3s2)c(O)cc1OCC(=O)NN	-10%	-16%	0%	-3%	5%	-3%
O=C(NC1=NCCS1)Nc1ccccc1	?	?	1.4µM*	10µM*	9.5µM*	1.4µM*
O=C(Nc1nc2ccccc2[nH]1)c1ccc([N+](=O)[O-])cc1	?	?	1µM*	2.5µM*	?	0.56µM*
O=C(COc1ccccc1Br)Nc1ccc(S(=O)(=O)N2CCCC2)cc1	1%	?	-4%	·	1%	-10%
CC(C)c1ccc(OCc2nc(-c3ccccn3)no2)c(Br)c1	?	?	0.4µM*	6.3µM*	0.95µM*	0.45µM*
CN=C1S/C(=C\c2ccc(OCC(=O)OC)c(OC)c2)C(=O)N1C	2%	1%	15%	·	17µM*	-6%
COc1ccc(NC(=O)c2cc3ccccc3cc2OC)cc1OC	1%	-5%	-2%	·	27µM*	13%
COc1cccc2oc3ccc(C#CC4(N)CCCCC4)cc3c(=O)c12	18µM*	?	?	·	6µM*	?
O=C(O)c1cc(Br)ccc1NN=C1CCCCC1	4%	?	0%	-10%	?	-1%
Nc1ccccc1SC1CC(=O)N(c2ccc3c(c2)OCCO3)C1=O (stereo not given)	7%	?	?	·	?	2.2µM*
COc1ccc(-c2cc3ccc(OCC(C)=O)cc3oc2=O)cc1OC	?	?	4µM*	·	15µM*	2µM*
Cc1nn(C)cc1/C=C1\SC(=S)NC1=O	0%	?	-1%	2%	?	-1%
N/C(=N\OC(=O)c1cccc(Cn2cc(C(F)(F)F)ccc2=O)c1)c1ccccc1	-5%	-6%	2%	·	?	-3%
Cc1ccccc1-n1ncc2c1CC(C)(C)CC2NC(=O)C1=CC(=O)CC(C)(C)O1 (stereo not given)	-5%	-4%	-2%	·	0%	-5%
O=C(NC(=O)N1CCN(c2cccc(Cl)c2)CC1)c1ccc(Cl)cc1	4%	4%	-4%	·	-1%	-3%
Cc1ccc(NC(=O)c2oc3ccccc3c2NC(=O)C23CC4CC(CC(C4)C2)C3)cc1	·	·	·	-7%	0%	·
